# Hits are enriched below; roughly 8.7% of the tested compounds scored in any of these assays.
# JMJD2A Tudor = qHTS Assay for Inhibitors of JMJD2A-Tudor Domain. AlphaScreen JMJD2A-Tudor / H3K4me3 peptide binding. 4.4% of 390,000 active. Potency, µM (highest dose often 114 µM), without a hit: top-dose activity change, negative = inhibition, hits mostly inhibitors; also: % is scaled to controls: 0 for no effect and ±100 for the full control effect; nearly all actives have a fitted effect of over 50% in size
# Sfp inh = qHTS Assay for Inhibitors of Bacillus subtilis Sfp phosphopantetheinyl transferase (PPTase); 4'-phosphopantetheinyl transferase ffp (Bacillus subtilis), Q9F4F7; Biochemical Sfp PPTase activity, qHTS; Potency, µM, inactives show largest response in the series, negative = inhibition, hits mostly inhibitors; 3.5% of 310,000 active; AID 1490, 2009;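 also: the enzyme is Sfp with the accession as filed and its product quenches rhodamine fluorescence; 0% = enzyme reaction without inhibitor and -100% = no enzyme wells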
#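 Fluorescence-quenching assay: 15 nM Sfp-PPTase preincubated 15 min at room temperature with compound, then 5 uM rhodamine-CoA and 12.5 uM BHQ-2-labelled YbbR peptide added. Fluorescence (ex 525/em 598 nm) read at start and after 30 min; difference gives rate.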
# BAZ2B inh = qHTS Assay for Inhibitors of BAZ2B; 4.4% of 360,000 active; Potency, µM (series often up to 114 µM), for inactives: top-dose activity change, negative = inhibition, actives largely listed as inhibitors; AID 504333, 2011; AlphaScreen BAZ2B-H3K14Ac peptide displacement; also: % is scaled to controls: 0 for no effect and ±100 for the full control effect; nearly all actives have a fitted effect of over 60% in size
#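 AlphaScreen luminescence quantifies BAZ2B engagement of H3K14Ac peptide; the protein and biotinylated peptide are both at 50 nM final, buffer PBS pH 7.4 with 0.01% Tween-20, all steps at room temperature.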
# G9a inh = qHTS Assay for Inhibitors of Histone Lysine Methyltransferase G9a | AID 504332, 2011 | G9a H3K9 monomethylation, AlphaScreen, 2 h | Histone-lysine N-methyltransferase EHMT2 (Homo sapiens), Q96KQ7 | Potency, µM (series often up to 102 µM), inactives show top-dose activity, negative = inhibition, actives largely listed as inhibitors | 8.8% of 350,000 active; also: % is scaled to controls: 0 for no effect and ±100 for the full control effect; nearly all actives have a fitted effect of over 75% in size
# Target sequence (Q96KQ7 913-1193 limits assumed): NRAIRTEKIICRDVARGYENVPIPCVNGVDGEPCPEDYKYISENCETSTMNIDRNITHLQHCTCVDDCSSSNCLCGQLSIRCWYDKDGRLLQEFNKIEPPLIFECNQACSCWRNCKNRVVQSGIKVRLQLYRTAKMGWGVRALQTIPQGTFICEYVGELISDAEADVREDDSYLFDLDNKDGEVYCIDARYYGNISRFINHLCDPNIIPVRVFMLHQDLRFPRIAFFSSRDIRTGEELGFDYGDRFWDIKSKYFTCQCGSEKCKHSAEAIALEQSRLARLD
#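 G9a (20 nM) was preincubated 15 min with compound, then reacted 2 h at room temperature with 500 nM biotin-H3K9 peptide and 20 µM SAM. Monomethyl-H3K9 detected by AlphaScreen using anti-H3K9me1 antibody.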
# HP1b chromo inh = HTS for Inhibitors of HP1-beta Chromodomain Interactions with Methylated Histone Tails. AID 540317, 2011. Potency, µM (highest dose often 114 µM), for inactives: top-dose activity change, negative = inhibition, most hits filed as inhibitors. 0.56% of 390,000 active. Chromobox protein homolog 1 (Homo sapiens), P83916. AlphaScreen HP1-beta / biotin-H3K9me3 peptide binding; also: nearly all actives have a fitted effect of over 70% in size
# Target sequence (P83916 whole entry, looked up): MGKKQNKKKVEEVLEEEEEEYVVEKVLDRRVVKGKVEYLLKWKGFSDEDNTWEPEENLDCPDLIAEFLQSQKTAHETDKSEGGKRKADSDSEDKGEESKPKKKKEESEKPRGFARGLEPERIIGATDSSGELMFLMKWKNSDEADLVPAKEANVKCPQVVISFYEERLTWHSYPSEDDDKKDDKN
#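 HP1-beta protein (50 nM final) preincubated 30 min at room temperature with biotinylated H3(1-18)K9me3 peptide (50 nM) in PBS pH 7.4, 0.01% Tween-20, then compound added for 30 min. AlphaScreen streptavidin donor/nickel chelate acceptor beads (10 ug/mL final), 30 min dark, luminescence read.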
# 12-LOX inh = Primary qHTS assay for inhibitors of human arachidonate 12S-lipoxygenase (ALOX12): Round 2. purified 12hLO, xylenol orange hydroperoxide absorbance. Potency, µM (titrated, usually from 108 µM), inactives show at the top dose activity change, negative = inhibition, usual class: inhibitors. 1.1% of 580,000 active. AID 1671190, 2021; also: % is scaled to controls: 0 for no effect and ±100 for the full control effect
#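 Purified human 12hLO at 150 nM in 25 mM Hepes, 0.01% Triton X-100, pH 7.0, preincubated 15 min at room temperature with compound. Reaction started with 40 uM arachidonic acid, 30 min at room temperature. Hydroperoxide measured by Fe-xylenol orange, 573/405 nm absorbance ratio.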
# * hit, by the source's call; ? = inconclusive; . = no result given; [ ] = dose if it differs, or a comment. Calls follow the shape of the dose curve; as a rule, active = well fitted curve in the direction sought with a large enough effect; inconclusive = small, poorly fitted or top-dose-only effect, or another doubt; inactive = no such curve, though single readings can be large; an effect the other way counts as inactive or inconclusive. Potency is read from the fitted curve at half-maximal effect.
SMILES,JMJD2A Tudor,Sfp inh,BAZ2B inh,G9a inh,HP1b chromo inh,12-LOX inh
COC(=O)c1ccccc1NC(=O)CC1Sc2ccccc2NC1=O (stereo not drawn),.,.,.,.,.,5.3%
CN(C)S(=O)(=O)c1cccc(NC(=O)CNC2CCCCC2)c1,22.4µM*,-10.3%,?,50.1µM*,?,-35.4%
COc1ccc(-c2cn3nc4c(nc3n2)CCCC4)cc1,18.5%,-25.0%,6.7%,79.4µM*,78.3%,?
O=C(CSc1nnc2scc(-c3ccccc3)n12)c1ccc2c(c1)OCCO2,-2.1%,-12.7%,9.3%,89.1µM*,22.7%,436.4%
Cc1cnc(C(=O)N2CCC(n3nccc3NC(=O)CCOc3ccccc3)CC2)cn1,.,.,.,.,.,23.5%
COc1ccccc1C1c2c(ncn(-c3ccccc3)c2=N)Oc2ccc3ccccc3c21 (stereo not drawn),56.2µM*,.,.,.,.,.
Cc1cc(C(=O)Nc2cnc3ccccc3c2)ccc1[N+](=O)[O-],-5.7%,8.0%,-4.8%,-7.0%,5.4%,7.5%
O=C(O)C1CC=CCC1C(=O)Nc1cccc([N+](=O)[O-])c1 (stereo not drawn),-9.5%,20.4%,89.1µM*,?,30.0%,-10.9%
CC(C)c1ccccc1NC(=O)c1ccccc1NC(=O)C1CCCCC1,-8.6%,13.4%,5.5%,0.2%[59 µM],46.9%,-4.8%
O=[N+]([O-])c1ccc(Cl)c(S(=O)(=O)Nc2ccc(-c3ccc(N4CCOCC4)nn3)cc2)c1,-10.3%,.,-37.6%,?,18.4%,-16.7%
CCc1ccc(C(=O)NNc2ccc(Cl)cc2)cc1,-25.9%,13.9%,?,10µM*,77.7%,-7.4%
COc1ccc(C(=O)NNC(=S)NC(=O)c2ccc(Cl)cc2)cc1,-14.5%,.,.,.,9.6%,0.0%
O=c1[nH]c2ccc(NC(=S)NCCc3ccccc3)cc2[nH]1,-13.7%,-41.1%,-5.6%,17.2%[59 µM],34.0%,?
O=C(NC1CCCc2ccccc21)c1ccccn1 (stereo not drawn),-2.7%,3.2%,-3.1%,-10.5%,17.0%,-19.1%
CC(=O)c1cccc(NC(=O)CCc2c(C)c3ccc(O)cc3oc2=O)c1,.,.,.,.,.,-1.6%
COc1ccc(-c2c[n+]3c4n2CCCCC4=C(c2ccccc2)C3)cc1,39.8µM*,-28.4%,56.2µM*,14.1µM*,-4.7%,?
COc1cc(C(=S)N2CCOCC2)cc(OC)c1OC(=O)c1ccccc1Cl,.,.,.,.,.,-15.5%
O=C(O)/C=C/C(=O)c1ccc(O)cc1,-10.7%,2.24µM*,-2.0%,?,54.9%,-16.9%
CCOC(=O)c1ccc(COC(=O)c2ccc3c(c2)-c2ccccc2C3=O)cc1,-16.7%,2.6%,7.3%,0.3%[59 µM],24.0%,-10.2%
CCn1nccc1-c1cc(C(=O)O)c2ccc(C)c(C)c2n1,.,.,.,.,.,-38.4%
Cc1cc2c(c(SCC(=O)Nc3cccc(C(F)(F)F)c3)n1)C(=O)OC2,.,.,.,.,.,23.9%
CC(C)Oc1ccc(CCc2nnc(SC(C)C(=O)O)n2-c2ccccc2)cc1 (stereo not drawn),56.2µM*,12.4%,1.6%,.,25.8%[57 µM],-5.1%
COC(=O)C1=C(C)N(Cc2ccccc2)C(=S)N[C@H]1c1cccc(F)c1,-32.9%,0.9%,?,-19.0%,25.4%,?
Cc1ccc2c(CC(=O)N(Cc3ccc(N(C)C)cc3)Cc3ccco3)coc2c1C,12.6µM*,.,8.91µM*,8.91µM*,?,0.4%
COc1ccccc1NC(=O)Cn1cccc1-c1nc(-c2ccc(F)cc2)no1,.,.,.,.,.,35.7%
SMILES,JMJD2A Tudor,Sfp inh,BAZ2B inh,G9a inh,HP1b chromo inh,12-LOX inh
CCc1ccccc1N1CC(c2nc3ccccc3n2Cc2cccc(C)c2)CC1=O (stereo not drawn),-32.6%,.,-23.0%,1µM*,7.9%,-2.1%
COc1ccc(C(=O)N2CCN(C(=O)c3nnn4c3COC(c3ccccc3)C4)CC2)cc1F (stereo not drawn),.,.,.,.,.,23.7%
COc1ccc(CNC(=O)C(F)(F)F)cc1,.,.,.,.,.,23.7%
CC1Cc2ccccc2N1C(=O)CN1CCN(S(=O)(=O)c2ccc3c(c2)OCCCO3)CC1 (stereo not drawn),.,.,.,.,.,-4.6%
COCCn1c(SCC(=O)c2ccc(Cl)cc2)nnc1C(C)C,50.1µM*,79.4µM*,0.2%,11.2µM*,-11.1%,?
N#Cc1ccccc1NC(=S)NC(=O)C1CCC1,0.7%,-8.7%,-12.0%,70.8µM*,31.1%,-9.9%
O=C(CSc1nc(-c2ccc(F)cc2)nc2c1Cc1ccccc1O2)Nc1ccc(C(=O)O)cc1,10µM*,-20.9%,7.94µM*,?,?,?
O=C(NCC1CCN(c2ccc(S(=O)(=O)N3CCOCC3)cc2)CC1)Nc1ccccc1,0.7%,8.0%,-2.9%,18.2%,20.4%,7.7%
O=C(COc1ccc(F)cc1)Nc1nc(-c2ccccn2)cs1,79.4µM*,.,?,44.7µM*,1.2%,-3.3%
CC(=O)c1ccc(NC(=O)c2noc3c2CCCCC3)cc1,-13.6%,-10.0%,16.0%,56.2µM*,22.7%,9.9%
CCCOc1ccc(C(=O)NNC(=S)NC(=O)c2cccs2)cc1,?,28.4%,-25.7%,?,-11.7%[57 µM],?
O=C(/C=C/c1ccco1)Nc1cccnc1Cl,-5.6%,50.1µM*,-12.6%,79.4µM*,4.7%,0.0%
O=C(O)/C(=C\c1ccc(-c2ccc(F)cc2)o1)c1ccccc1,?,8.91µM*,.,?,2.4%,4.3%
COc1ccccc1CNCc1cc(Br)ccc1OC,?,63.1µM*,56.2µM*,8.91µM*,-33.1%,-16.9%
C[C@H](NC(=O)c1cc2c(cn1)[nH]c1ccccc12)C(=O)O,44.7µM*,8.91µM*,50.1µM*,1.41µM*,28.2µM*,?
Cc1c(Cl)cccc1NC(=O)CCN1CCCCC1,-1.4%,6.8%,-4.2%,?,20.0%,0.0%
Cc1ccc(C(=O)Nc2ccc(O)c(-c3nc4cc(C)ccc4o3)c2)cc1,.,.,.,.,.,-9.4%
COc1cccc(NC(=S)N(Cc2ccc(Cl)cc2)Cc2ccc(C(=O)O)cc2)c1,-8.6%,5.3%,4.0%,50.1µM*,7.6%,39.8µM*
Cn1nc(C2CCN(S(=O)(=O)c3ccc4c(c3)CCCC4)CC2)n(C2CCCC2)c1=O,.,.,.,.,.,-17.6%
CN(C)CCCN(Cc1cc2cc3c(cc2[nH]c1=O)OCO3)C(=S)Nc1cccc(Cl)c1,?,-10.5%,-38.9%,50.1µM*,-1.0%,-28.7%
O=[N+]([O-])c1ccc(O)c(Nc2c([N+](=O)[O-])ccc3nonc23)c1,?,-9.4%,50.1µM*,50.1µM*,-24.2%[57 µM],?
